Results on 37 molecules are retold here after the supplement of paper PMC12339681.

Counter-ions that a name gives are not always drawn.

For this experiment, the system named is PBMC-derived induced microglia-like cells (piMGLC). As to the kind of experiment: synaptosome phagocytic index relative to DMSO control (fraction of DMSO); higher = more phagocytosis. Particulars: concentration: 10 uM (2 uM for compounds listed in Table S2); pretreatment time: 24 h; assay time: 3 h.
On to `Nc1cc(C(F)(F)F)c(-c2nc(N3CCOCC3)nc(N3CCOCC3)n2)cn1` [Bimiralisib], for which the synaptosome phagocytic index stood at 0.518. As for `CS(=O)(=O)CCNCc1ccc(-c2ccc3ncnc(Nc4ccc(OCc5cccc(F)c5)c(Cl)c4)c3c2)o1` [Lapatinib], the synaptosome phagocytic index was 0.0755.

On to `Cc1cnc(-c2cc(N3CCN(C(=O)CCS(C)(=O)=O)CC3)ncc2Cl)c(C)c1`, for which the synaptosome phagocytic index amounted to 0.665. Under `CN(CCOc1ccc(CC2SC(=O)NC2=O)cc1)c1ccccn1` (configuration not stated) [Rosiglitazone] stands 1.19. For the molecule `O=C(NC1CCCCC1)N(Cc1ccccc1)CC1CCNCC1`, the synaptosome phagocytic index is 0.882.

On to `C#CCN[C@@H]1CCc2ccccc21` [Rasagiline_(mesylate)], for which the synaptosome phagocytic index worked out at 0.965. Regarding `OC(Cn1cncn1)(Cn1cncn1)c1ccc(F)cc1F` [Fluconazole], the synaptosome phagocytic index is 0.902. As for `CCc1nn(CCCN2CCN(c3cccc(Cl)c3)CC2)c(=O)n1CCOc1ccccc1` [Nefazodone_(hydrochloride)], the synaptosome phagocytic index was 1.37. In the case of `Nc1ccn([C@@H]2CS[C@H](CO)O2)c(=O)n1` [Lamivudine], the synaptosome phagocytic index amounted to 0.89. `COc1cccc2c1C(=O)c1c(O)c3c(c(O)c1C2=O)C[C@@](O)(C(=O)CO)C[C@@H]3O[C@H]1C[C@H](N)[C@@H](O)[C@H](C)O1` [Epirubicin_(hydrochloride)]: the synaptosome phagocytic index is 0.904. Under `O=c1ncn2nc(Sc3ccc(F)cc3F)ccc2c1-c1c(Cl)cccc1Cl` [Neflamapimod] stands 0.984; under `C[C@H]1COCCN1c1nc(-c2cnc(N)cc2C(F)F)nc(N2CCOCC2)n1`, 0.366. Under `Nc1nc2ccc(OC(F)(F)F)cc2s1` [Riluzole] stands 0.991. With `NC(=O)N1c2ccccc2C=Cc2ccccc21` [Carbamazepine], the synaptosome phagocytic index came to 0.865. With `CN1CCN(c2cc(-c3ccncc3)c(-c3ccc4ccccc4c3)nn2)CC1`, the synaptosome phagocytic index worked out at 0.903. As for `COc1cc2/c(=N/c3ccc(Br)cc3F)nc[nH]c2cc1OCC1CCN(C)CC1` [Vandetanib], the synaptosome phagocytic index was determined as 0.248. Consider `CC1(C)S[C@@H]2[C@H](NC(=O)[C@H](N)c3ccc(O)cc3)C(=O)N2[C@H]1C(=O)O` [Amoxicillin_(sodium)], for which the synaptosome phagocytic index is 0.69.

Turning to `CCc1cc2c(cc1N1CCC(N3CCOCC3)CC1)C(C)(C)c1[nH]c3cc(C#N)ccc3c1C2=O` [Alectinib_(Hydrochloride)], the synaptosome phagocytic index was found to be 0.192. Turning to `Cc1nc2n(c(=O)c1CCN1CCC(c3noc4cc(F)ccc34)CC1)CCCC2` [Risperidone], the synaptosome phagocytic index worked out at 0.887. Turning to `CNC(=O)c1cc(Oc2ccc3nc(N[C@@H]4CCCC[C@H]4O)sc3c2)ccn1`, the synaptosome phagocytic index came out at 1.21. `C=CC(N)CCC(=O)O` (configuration not stated) [Vigabatrin]: the synaptosome phagocytic index was 0.918.

Regarding `CC(C)(S)[C@@H](N)C(=O)O` [Penicillamine], the synaptosome phagocytic index was found to be 0.328. For the molecule `CC(C)n1c(=O)n(C)c2cnc3cc(F)c(-c4ccc(OCCCN5CCCCC5)nc4)cc3c21`, the synaptosome phagocytic index was 0.706. `NC(=O)N1c2ccccc2CC(=O)c2ccccc21` [Oxcarbazepine]: the synaptosome phagocytic index came to 0.693. To `NC(=O)c1cn(Cc2c(F)cccc2F)nn1` [Rufinamide] belongs 0.654. To `CC(C)C[C@H](NC(=O)[C@H](CCCCN)NC(=O)[C@H](CO)NC(=O)[C@@H](N)CC(C)C)C(N)=O` [LSKL,_Inhibitor_of_Thrombospondin_(TSP-1)_(TFA)] belongs 1.05; to `CCN(CC)Cc1ccc2cc(COC(=O)Nc3ccc(C(=O)NO)cc3)ccc2c1` [Givinostat_(hydrochloride_monohydrate)], 0.482; to `O=C1N=C(O)NC1(c1ccccc1)c1ccccc1` [Phenytoin_(sodium)], 0.725. `Cc1nc(N)nc(N)c1-c1ccc(Cl)c(Cl)c1` [Metoprine]: the synaptosome phagocytic index was found to be 1.25. `CCCCN1CCCCC1C(=O)Nc1c(C)cccc1C` (configuration not stated) [Bupivacaine_(hydrochloride)]: the synaptosome phagocytic index stood at 0.836. On to `CCN(CC)C(=S)SSC(=S)N(CC)CC` [Disulfiram], for which the synaptosome phagocytic index came to 0.784. Turning to `N#Cc1ccc(Cn2ccc(NC(=O)Cc3ccc(C4(C(F)(F)F)CC4)cc3)n2)nc1`, the synaptosome phagocytic index was 1.06.

`COC[C@@H](c1ccc(C(F)(F)F)cc1)N1CCN(C2(C)CCN(C(=O)c3c(C)ncnc3C)CC2)C[C@@H]1C` [Vicriviroc_(maleate)]: the synaptosome phagocytic index turned out to be 0.947. For the molecule `Nc1nnc(-c2cccc(Cl)c2Cl)c(N)n1` [Lamotrigine], the synaptosome phagocytic index worked out at 1.3. To `CC1=C(/C=C/C(C)=C/C=C/C(C)=C/C(=O)O)C(C)(C)CCC1` [Retinoic_acid] belongs 0.339; to `CC(=O)[C@H]1CC[C@H]2[C@@H]3CC=C4C[C@@H](O)CC[C@]4(C)[C@H]3CC[C@]12C` [Pregnenolone], 0.878. Consider `CCc1cc(Nc2nc(-c3ccc(-n4cnc(C)c4)c(F)c3)cs2)c(C)cc1C`, for which the synaptosome phagocytic index amounted to 0.666.
